Screening data: PubChem BioAssay, National Center for Advancing Translational Sciences (NCATS)
The full list was thinned out, with hits kept by preference.
Pf Dd2 inh = inhibitors of Plasmodium falciparum Dd2 growth | P. falciparum Dd2 growth, SYBR Green, 72 h | 120,000 compounds, 4.3% hits | Potency, µM (top dose mostly 28.9 µM), actives largely listed as inhibitors; active = well fitted inhibition curve with a large enough effect; note: nearly all actives have a fitted effect of over 65% in size
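Readout: SYBR Green fluorescence, 485 nm excitation, 535 nm emission, after ~16 h lysis at 37C. Before that, Dd2-infected red cells (2.5% hematocrit) grew 72 h with compound, 29 uM top final concentration.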
Large screens that a line does not name were inactive.

COc1ccc(-c2cc(C(=O)NCC(C)C)c3c(C4CCCN4)nn(C)c3n2)cc1 (configuration not stated)	Pf Dd2 inh 4µM
Cc1ncsc1CN(C)C1CCc2nn(C)c(=O)n2CC1 (configuration not stated)	none
Cc1ccc(CNC(=O)N2CCC(N3C(=O)C4(CCCCC4)C3c3ccncc3)CC2)cc1 (configuration not stated)	Pf Dd2 inh 11.2µM
COc1nc2c(cc1CNC(=O)CSC)C(=O)N(CCc1ccccn1)C2	none
Cc1c(Cl)cccc1-c1ccc(/C=C(\C#N)c2nc3ccccc3[nH]2)o1	none
COc1ncccc1-c1cccc(CCOc2cnc3c(ccn3CC(=O)O)c2)c1	none
O=C(NCCN1CCCCC1)c1ccc(Cn2c(SCc3cccc(F)c3)nc3cccnc32)cc1	Pf Dd2 inh 7.94µM
O=C1CC(c2ccccc2)Cc2[nH]c(=O)c(C(=O)Nc3cccc(Cl)c3)cc21 (configuration not stated)	none
Cc1cccc(C)c1-n1ncc(C(=O)O)c1C1CCN(C(=O)OC(C)(C)C)CC1	none
COc1cccc([C@@H]2CCN(Cc3ccc(NC(C)=O)cc3)C[C@H]2O)c1	none
O=C(NC1CCCC1)N1CCC2(CC1)CC(N(Cc1ccc(F)cc1)C1CC1)CCO2 (configuration not stated)	Pf Dd2 inh 4.5µM
Cc1c(NC(=O)c2ccc(N3CCC(C)CC3)c([N+](=O)[O-])c2)cccc1-c1nc2ccccc2o1	none
COc1ccc(C2C=C(c3ccccc3)Nc3nc(NC(=O)c4ccc(C)cc4)nn32)cc1 (configuration not stated)	Pf Dd2 inh 13µM
CCOC(=O)C1=C(C)N=C2SC=C(CC(=O)Nc3cccc(OC)c3)N2C1c1cccc(OC)c1 (configuration not stated)	Pf Dd2 inh 11µM
CC(C)Oc1cccc2c1c(NC(=O)C1CCN(C)C1)nn2Cc1ccccc1 (configuration not stated)	Pf Dd2 inh 2.2µM
Cc1nc2c(c(-c3ccc(O)cc3)n1)CN(Cc1ccccn1)CCC2	none
CCOc1ccc(C(=O)NC2CCN(c3cnn(C)c(=O)c3)CC2)cc1	none
COc1ccccc1[C@@H]1CN(C(=O)CCc2scnc2C)C[C@H]1C(=O)O	none
O=C(Cn1ccn2nc3c(c2c1=O)CCCC3)Nc1ccc(C(F)(F)F)cc1	none
CC(C)(C)CC(=O)NC[C@H]1OC[C@@H](NC2CCCC2)[C@@H]1O	none
C=CCC1(CO)CCCN(C(=O)CCCOc2ccccc2)C1 (configuration not stated)	none
CC(C)(C)c1ccnc(N[C@H]2CO[C@H]3[C@@H]2OC[C@@H]3NC(=O)CCCC(=O)O)n1	none
O=C(O)C1Cn2cccc2C(=O)N1Cc1cccnc1 (configuration not stated)	none
CCn1ccnc1CN1CCCC12CCN(c1ccc(C(F)(F)F)cn1)CC2	none
COCC1CN(C2CCC2)CC12CCN(C(=O)COc1cccc(C)c1)CC2 (configuration not stated)	Pf Dd2 inh 5µM
O=C(C[C@H]1NC(=O)c2ccccc2NC1=O)Nc1ncn[nH]1	none
C=CCN(Cc1ccccc1OC)C(=O)c1cnn(CCC)c1C	none
COc1ccc(CN2C[C@@H]3C(=O)N(CCN4CCc5ccccc5C4)C(=O)[C@@H]3C2)cc1	none
Cc1cc(Cl)ccc1OCC(=O)N1[C@@H]2CC[C@H]1CC(NC(=O)c1ccc(F)cc1)C2 (some centres not stated)	none
COc1ccccc1N1CCN(C(=O)CSc2nc3ccccc3nc2Cc2ccc(C)cc2)CC1	none
Cc1ccc2nc(-c3ccc(C)o3)c(Nc3ccc4c(c3)OCCO4)n2c1	none
CCOC(=O)c1cnc(N2CCN(c3ccc(OC)cc3)CC2)c2ccccc12	none
CCN(CC)Cc1nc(C2(O)CCN(CCC(C)C)CC2)cs1	Pf Dd2 inh 16µM
O=C(CN1CCCC1=O)N1CCC2(CC1)NCCc1c2[nH]c2ccccc12	none
Cc1ccc(NC(=O)C2CCN(S(=O)(=O)c3cccc4nsnc34)CC2)cc1	none
CCn1cc(CN2CCCC23CCN(c2cc(C)nc4ccccc24)CC3)c(C)n1	Pf Dd2 inh 2µM
COc1ccc([C@H]2C[C@@H](O)[C@@H](O)[C@@H]2NC(=O)c2ccc(C(F)(F)F)cc2)cc1	none
COC1CCC12CCN(C(=O)c1ccc3[nH]ccc3c1)CC2 (configuration not stated)	none
COCCn1c(SCC(=O)c2ccc(C)cc2)nc2cc(C(=O)NC3CCCC3)ccc2c1=O	none
Cc1ccccc1-n1c(/C=C/c2c(C)n(C)c3ccccc23)nc2ccccc2c1=O	Pf Dd2 inh 2.8µM
O=C(Nc1ccc(Cl)cc1)c1nc2c(o1)CCN(Cc1cc(F)ccc1F)CC2	none
CCCC(=O)N1Cc2ccccc2CC2(CCN(CC)C2)C1 (configuration not stated)	none
CCOc1ccc(C(=O)N2CCC[C@H]2c2nc(-c3ccc(OC)c(OC)c3)no2)cc1	none
Cn1c(SCC(=O)Nc2ccccc2F)nc2c([nH]c3ccccc32)c1=O	none
O=C(c1ccc(Cl)cc1)N1CCN(c2cc(-c3ccc(Cl)cc3)[nH]n2)CC1	none
CCC(=O)N(CCC(c1ccccc1)c1ccc2c(c1)OCO2)Cc1ccc(OC(C)C)cc1 (configuration not stated)	none
Cc1ccc2nc3n(c2c1)[C@@H](CNCc1cccnc1)COC3	none
COc1ccc2[nH]c(C(=O)N3CCC4(CC3)CC(O)CCO4)cc2c1 (configuration not stated)	Pf Dd2 inh 11.2µM
COc1ccc2cc(C3CN(C(=O)c4ccc(C)cc4OC)CCO3)ccc2c1 (configuration not stated)	none
O=C(Nc1ccc(Cl)cc1)c1cnn2c1NC(c1ccccc1)=CC2c1ccccc1 (configuration not stated)	Pf Dd2 inh 3.2µM
CC(=O)c1cccc(-n2c(=O)c3c4c(sc3n(CC(=O)Nc3ccccc3F)c2=O)CN(C(C)=O)CC4)c1	none
CCC1Oc2ccc(NC(=O)c3ccccc3F)cc2CN(Cc2ccc3c(c2)OCO3)C1=O (configuration not stated)	none
CC(C)Cn1nc2n(c1=O)CCN(S(=O)(=O)c1cccc3cccnc13)CC2	none
COc1ccc(C2c3[nH]c4ccccc4c3CCN2C(=O)CCC2CCCC2)cc1 (configuration not stated)	none
COc1ccc(-c2nc(C3CC3)nc3c2CN(C(=O)c2ccc(C(F)(F)F)cc2)CC3)cc1	none
Cc1ccc(NC(=O)c2c(C)oc3ncnc(N4CCCCC4)c23)c(C)c1	none
COc1cc2c(cc1OC)C(CNC(=O)Cc1ccccc1)N(C(=O)NC(C)C)CC2 (configuration not stated)	none
CCc1ccc(OCC(=O)NCC(c2ccc(OC)cc2)N2CCOCC2)cc1 (configuration not stated)	Pf Dd2 inh 3.16µM
CCN1CCN(c2ncc3c(n2)CCN(Cc2ccc(C)s2)C3)CC1	none
CS(=O)(=O)N1CCCN(C(=O)C2CCCCC2)c2ccccc21	none
CCC(O)c1cc2c(cc1NC(=O)c1cccc(Br)c1)OCCO2 (configuration not stated)	Pf Dd2 inh 11µM
COc1ccc(Cn2ccc3nc(C)c(C(=O)N4CCN(c5ccc(F)cc5)CC4)cc3c2=O)cc1	none
COc1ccc(-n2c(/C=C\c3ccccc3F)nc3ccccc3c2=O)cc1OC	none
COc1ccccc1NC(=O)c1c(NC(=O)c2ccccc2Cl)sc2c1CCC2	none
Cc1n[nH]c(C)c1S(=O)(=O)N(CC(=O)NC(C)c1ccccc1)c1ccc(C(C)C)cc1 (configuration not stated)	none
O=C1NCCCCCN(S(=O)(=O)c2ccccc2)[C@H]2CCCC[C@@H]12	none
CNC(=O)[C@@H](Cc1ccccc1)N1CCC[C@H]1C(=O)NC(C)(C)C	none
COc1ccc2[nH]c3c(c2c1)CCNC31CCN(C(=O)CC(C)C)CC1	Pf Dd2 inh 7.9µM
COc1ccccc1CCC(=O)N1CC[C@@H]2[C@@H](CCC(=O)N2CCN)C1	none
COCC1CN(C(C)=O)CC12CCN(Cc1c(C)n[nH]c1C)CC2 (configuration not stated)	none
CCN1C(=O)CCC2(C(=O)NCc3cccc(F)c3)CCCC=C12 (configuration not stated)	none
